# Data taken from PubChem BioAssay (EPA / NIEHS).
# Results filed as inconclusive are left out. Activity calls are given as the source filed them. The calls were made as follows: active = hit-call score of the fitted dose curve at least 0.9, where 1 is the maximum; inconclusive = response in the unintended direction; inactive = score below 0.9.
# Target: human Caspase 5 (CASP5), CASP5 (gene 838) (UniProt P51878)
# Assay: NVS_ENZ_hCASP5: NovaScreen (NVS) Enzymatic Assay for human Caspase 5 (CASP5) (AID 2283137)
# Procedure, shortened: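 Loss of fluorescent signal versus DMSO scored for E. coli-derived human CASP5 cleaving a fluorescent substrate, 2 h post-dosing; compounds first tested at 25 uM in duplicate, hits rerun in concentration series with 50 uM top concentration.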
# human Caspase 5 (CASP5), CASP5 (gene 838), sequence (P51878 whole entry, looked up): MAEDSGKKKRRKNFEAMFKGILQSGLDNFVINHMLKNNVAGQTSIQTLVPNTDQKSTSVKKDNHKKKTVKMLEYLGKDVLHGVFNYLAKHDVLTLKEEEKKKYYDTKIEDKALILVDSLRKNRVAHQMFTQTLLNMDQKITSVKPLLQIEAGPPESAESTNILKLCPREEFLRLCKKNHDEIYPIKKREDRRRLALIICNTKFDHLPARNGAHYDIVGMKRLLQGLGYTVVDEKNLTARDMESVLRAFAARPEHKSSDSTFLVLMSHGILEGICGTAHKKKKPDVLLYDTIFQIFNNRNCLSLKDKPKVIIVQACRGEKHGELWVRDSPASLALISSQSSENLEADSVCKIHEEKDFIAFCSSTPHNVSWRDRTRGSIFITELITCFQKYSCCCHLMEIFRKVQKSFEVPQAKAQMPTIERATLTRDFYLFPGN
Compound,outcome,AC50
CC[C@H](NC(=O)c1cc(F)ccc1NS(=O)(=O)c1cccc2cccnc12)c1ccccc1,inactive,–
CCN(Cc1cccc(S(=O)(=O)O)c1)c1ccc(C(=C2C=CC(=[N+](CC)Cc3cccc(S(=O)(=O)O)c3)C=C2)c2ccccc2S(=O)(=O)[O-])cc1,–,5.36 µM (active)
CN1C(=O)N(c2ccccc2Br)Cc2cnc(Nc3ccc4c(c3)OCC(CO)O4)nc21 (centres undefined),–,12.5 µM (active)

# Target: human AKT serine/threonine Kinase 1 (AKT1), AKT1 (gene 207) (UniProt P31749)
# Sequence (P31749 whole entry, looked up): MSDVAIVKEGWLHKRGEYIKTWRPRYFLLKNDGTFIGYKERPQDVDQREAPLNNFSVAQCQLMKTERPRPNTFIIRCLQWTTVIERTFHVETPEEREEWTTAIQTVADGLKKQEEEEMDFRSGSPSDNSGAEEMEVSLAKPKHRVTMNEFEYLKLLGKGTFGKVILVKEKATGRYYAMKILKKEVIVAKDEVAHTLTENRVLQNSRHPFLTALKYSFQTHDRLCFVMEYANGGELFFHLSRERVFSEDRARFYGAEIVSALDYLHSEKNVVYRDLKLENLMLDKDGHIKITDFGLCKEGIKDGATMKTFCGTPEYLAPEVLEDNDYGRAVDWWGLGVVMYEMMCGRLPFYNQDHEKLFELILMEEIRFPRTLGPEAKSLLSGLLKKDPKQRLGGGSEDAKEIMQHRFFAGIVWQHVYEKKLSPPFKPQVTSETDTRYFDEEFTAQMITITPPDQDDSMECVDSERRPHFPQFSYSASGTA
# Assay: NVS_ENZ_hAKT1: NovaScreen (NVS) Enzymatic Assay for human AKT serine/threonine Kinase 1 (AKT1) (AID 2283138)
# Procedure, shortened: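 Screening first at 25 uM (duplicate), with threshold-passing chemicals re-tested in concentration series to a 50 uM maximum. Kinase activity read by fluorescence with mobility-shift separation of substrate and product, 1 h after dosing, DMSO baseline.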
Compound,AC50,outcome
O=CCCCC=O,25 µM (active),–
CC/C(=C(/CC)c1ccc(O)cc1)c1ccc(O)cc1,–,inactive
c1ccc2ccccc2c1,–,inactive

# Target: human Beta-secretase (BACE), BACE1 (gene 23621) (UniProt P56817)
# Sequence (P56817 whole entry, looked up): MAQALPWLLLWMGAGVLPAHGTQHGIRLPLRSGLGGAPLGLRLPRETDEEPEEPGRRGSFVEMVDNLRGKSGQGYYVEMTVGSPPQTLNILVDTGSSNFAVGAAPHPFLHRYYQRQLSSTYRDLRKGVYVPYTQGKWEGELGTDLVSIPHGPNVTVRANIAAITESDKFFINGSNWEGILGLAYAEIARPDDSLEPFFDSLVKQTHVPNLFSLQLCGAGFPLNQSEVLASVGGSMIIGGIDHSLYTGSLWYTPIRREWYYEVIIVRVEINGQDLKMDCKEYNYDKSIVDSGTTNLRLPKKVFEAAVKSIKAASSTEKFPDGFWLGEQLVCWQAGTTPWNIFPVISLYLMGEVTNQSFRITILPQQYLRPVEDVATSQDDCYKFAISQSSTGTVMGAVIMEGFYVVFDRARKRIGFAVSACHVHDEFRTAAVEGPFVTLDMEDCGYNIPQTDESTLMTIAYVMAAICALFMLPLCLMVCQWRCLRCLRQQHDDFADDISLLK
# Assay: NVS_ENZ_hBACE: NovaScreen (NVS) Enzymatic Assay for human Beta-secretase (BACE) (AID 2283140);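 also: hits are inhibitors that reduce fluorescent substrate signal versus DMSO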
# Procedure, shortened: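 Enzyme from SF9 cells was incubated 1 hour with compound and fluorogenic substrate, activity read by fluorescence. Single-concentration duplicates at 25 uM preceded concentration-response follow-up; fitting relative to DMSO baseline.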
Compound,outcome,AC50
NC(=O)c1nc(-c2cccc(-c3cc(F)ccc3OCC(F)(F)C(F)(F)F)c2)n[nH]1,inactive,–
OCCO,inactive,–
CCN(Cc1cccc(S(=O)(=O)O)c1)c1ccc(C(=C2C=CC(=[N+](CC)Cc3cccc(S(=O)(=O)O)c3)C=C2)c2ccccc2S(=O)(=O)[O-])cc1,–,14.8 µM (active)
CN(C[C@@H](CC[N+]12CCC(C3CCCCC3)(CC1)CC2)c1ccc(Cl)c(Cl)c1)C(=O)c1cc(C(F)(F)F)cc(C(F)(F)F)c1,–,29.9 µM (active)
CC(C)(C)c1csc(-c2cc3cc(OCc4ccccc4CC(=O)O)ccc3o2)n1,–,17.1 µM (active)
Cc1ccc(C(C)C)cc1,inactive,–
O=C(O)c1ccccc1-n1cc(C(=O)O)c(=O)c2cc(Nc3c(F)cc(F)cc3Cl)c(Cl)cc21,–,5.43 µM (active)
CC(=O)N1CCN(c2ccc(OC[C@H]3CO[C@](Cn4ccnc4)(c4ccc(Cl)cc4Cl)O3)cc2)CC1,inactive,–

# Target: CDK2 (gene 1017) (UniProt P24941)
# Assay: NVS_ENZ_hCDK2: NovaScreen (NVS) Enzymatic Assay for human Cyclin-Cependent Kinase 2 (CDK2) (AID 2283144)
# Procedure, shortened: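 Compounds screened in duplicate at 25 uM, then in singleton concentration-response to a maximum of 50 uM, against recombinant CDK2; kinase activity read 1 hr after dosing by fluorescence with mobility-shift separation of substrate and product.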
Compound,outcome,AC50
Oc1ccc2ccccc2c1,inactive,–
c1ccc2ccccc2c1,inactive,–
CN1C(=O)N(c2ccccc2Br)Cc2cnc(Nc3ccc4c(c3)OCC(CO)O4)nc21 (centres undefined),–,11.7 µM (active)
Clc1cc(Cl)c2c(c1)N=C1CCCCCN1C2,inactive,–

# Target: human Caspase 8 (CASP8), CASP8 (gene 841) (UniProt Q14790)
# Sequence (Q14790 whole entry, looked up): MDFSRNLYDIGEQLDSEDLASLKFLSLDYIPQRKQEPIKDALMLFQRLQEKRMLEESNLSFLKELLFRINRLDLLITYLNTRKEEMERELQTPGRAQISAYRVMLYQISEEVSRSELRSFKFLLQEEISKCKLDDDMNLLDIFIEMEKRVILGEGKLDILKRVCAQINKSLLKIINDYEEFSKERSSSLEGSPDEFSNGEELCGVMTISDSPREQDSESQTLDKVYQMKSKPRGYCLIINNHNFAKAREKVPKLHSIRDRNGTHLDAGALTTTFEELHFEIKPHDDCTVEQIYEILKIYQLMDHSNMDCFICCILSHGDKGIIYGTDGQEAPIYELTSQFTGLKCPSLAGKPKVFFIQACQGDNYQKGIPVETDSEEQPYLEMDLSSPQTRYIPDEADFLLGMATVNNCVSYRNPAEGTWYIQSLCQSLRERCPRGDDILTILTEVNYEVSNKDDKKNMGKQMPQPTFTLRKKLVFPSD
# Assay: NVS_ENZ_hCASP8: NovaScreen (NVS) Enzymatic Assay for human Caspase 8 (CASP8) (AID 2283146)
# Procedure, shortened: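 The primary screen tested compounds in duplicate at a single 25 uM concentration, with actives followed up in concentration series. Activity of recombinant (E. coli) protease was measured by fluorescence 1 h post-dose, as signal loss against DMSO.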
row,Compound,outcome
1,CCCCCCCCCCCC[N+](C)(C)C,inactive
2,CCCCCCCCOc1ccc(C(=O)c2ccccc2)c(O)c1,inactive
3,CCN(Cc1cccc(S(=O)(=O)O)c1)c1ccc(C(=C2C=CC(=[N+](CC)Cc3cccc(S(=O)(=O)O)c3)C=C2)c2ccccc2S(=O)(=O)[O-])cc1,inactive
4,CC/C(=C(/CC)c1ccc(O)cc1)c1ccc(O)cc1,inactive

# Target: human Casein Kinase 1-delta (CK1D), CSNK1D (gene 1453) (UniProt P48730)
# Sequence (P48730 whole entry, looked up): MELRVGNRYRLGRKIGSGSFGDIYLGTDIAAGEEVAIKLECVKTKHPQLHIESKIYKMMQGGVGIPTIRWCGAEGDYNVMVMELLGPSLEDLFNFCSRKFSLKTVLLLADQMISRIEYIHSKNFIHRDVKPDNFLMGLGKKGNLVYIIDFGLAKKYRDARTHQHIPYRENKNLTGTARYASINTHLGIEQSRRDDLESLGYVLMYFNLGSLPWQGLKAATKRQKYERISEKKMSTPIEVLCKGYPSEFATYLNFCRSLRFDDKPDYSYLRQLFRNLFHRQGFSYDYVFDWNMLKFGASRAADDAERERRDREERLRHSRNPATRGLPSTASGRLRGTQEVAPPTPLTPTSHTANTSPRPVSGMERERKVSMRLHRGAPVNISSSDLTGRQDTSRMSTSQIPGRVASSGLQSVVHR
# Assay: NVS_ENZ_hCK1D: NovaScreen (NVS) Enzymatic Assay for human Casein Kinase 1-delta (CK1D) (AID 2283148)
# Procedure, shortened: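 Recombinant human CK1-delta, cell-free; fluorescent substrate with electrophoretic mobility-shift separation of product, read 1 h after dosing. Single 25 uM duplicate screen, then concentration-response up to 50 uM; loss of signal vs DMSO.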
Compound,AC50,outcome
Oc1ccc2ccccc2c1,24.1 µM (active),–
CCN(Cc1cccc(S(=O)(=O)O)c1)c1ccc(C(=C2C=CC(=[N+](CC)Cc3cccc(S(=O)(=O)O)c3)C=C2)c2ccccc2S(=O)(=O)[O-])cc1,–,inactive
CN(C[C@@H](CC[N+]12CCC(C3CCCCC3)(CC1)CC2)c1ccc(Cl)c(Cl)c1)C(=O)c1cc(C(F)(F)F)cc(C(F)(F)F)c1,–,inactive
O=CCCCC=O,–,inactive
CC/C(=C(/CC)c1ccc(O)cc1)c1ccc(O)cc1,–,inactive
c1ccc2ccccc2c1,–,inactive
CC(=O)N1CCN(c2ccc(OC[C@H]3CO[C@](Cn4ccnc4)(c4ccc(Cl)cc4Cl)O3)cc2)CC1,–,inactive
c1ccc2n[nH]nc2c1,25 µM (active),–

# Target: human Colony Stimulating Factor 1 Receptor (CSF1R), CSF1R (gene 1436) (UniProt P07333)
# Sequence (P07333 whole entry, looked up): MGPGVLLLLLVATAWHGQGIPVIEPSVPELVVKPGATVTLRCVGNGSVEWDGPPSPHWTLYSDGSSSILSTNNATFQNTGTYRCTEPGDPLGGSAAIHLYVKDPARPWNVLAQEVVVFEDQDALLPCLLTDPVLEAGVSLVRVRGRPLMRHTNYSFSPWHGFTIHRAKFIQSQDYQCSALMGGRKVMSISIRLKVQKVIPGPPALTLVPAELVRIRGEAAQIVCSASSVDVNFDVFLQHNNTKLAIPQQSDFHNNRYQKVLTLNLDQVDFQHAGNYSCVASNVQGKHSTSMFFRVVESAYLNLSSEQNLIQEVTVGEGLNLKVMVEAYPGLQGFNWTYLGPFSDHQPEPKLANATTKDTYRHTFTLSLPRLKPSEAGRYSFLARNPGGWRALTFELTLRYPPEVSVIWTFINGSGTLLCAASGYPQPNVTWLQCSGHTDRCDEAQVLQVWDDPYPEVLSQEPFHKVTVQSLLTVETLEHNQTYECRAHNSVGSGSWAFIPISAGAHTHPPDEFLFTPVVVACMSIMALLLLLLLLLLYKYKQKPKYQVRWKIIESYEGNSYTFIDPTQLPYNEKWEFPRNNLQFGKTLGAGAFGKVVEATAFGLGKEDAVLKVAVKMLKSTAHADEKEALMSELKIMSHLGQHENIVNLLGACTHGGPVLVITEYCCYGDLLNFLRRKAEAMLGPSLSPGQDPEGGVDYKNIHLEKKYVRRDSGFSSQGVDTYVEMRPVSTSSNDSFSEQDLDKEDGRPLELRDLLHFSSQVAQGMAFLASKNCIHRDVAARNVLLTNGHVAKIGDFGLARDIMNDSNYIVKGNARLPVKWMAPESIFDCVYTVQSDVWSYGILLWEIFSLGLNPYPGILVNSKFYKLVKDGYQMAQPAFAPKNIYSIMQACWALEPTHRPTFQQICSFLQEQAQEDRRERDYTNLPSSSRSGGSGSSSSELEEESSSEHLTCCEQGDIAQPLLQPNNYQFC
# Assay: NVS_ENZ_hCSF1R: NovaScreen (NVS) Enzymatic Assay for human Colony Stimulating Factor 1 Receptor (CSF1R) (AID 2283150)
# Procedure, shortened: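 Compounds screened in duplicate at 25 uM, then concentration-response (top 50 uM) for those passing threshold such as 30% inhibition; recombinant CSF1R activity measured 1 h post-dosing via fluorescent substrate/product mobility-shift separation, loss of signal versus DMSO.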
Compound,outcome,AC50
CCCC(=O)OCCC(C)C,inactive,–
Cc1oc2c(NC(=O)c3c(Cl)cccc3Cl)cccc2c1C(C)(C)O,inactive,–
CCN(Cc1cccc(S(=O)(=O)O)c1)c1ccc(C(=C2C=CC(=[N+](CC)Cc3cccc(S(=O)(=O)O)c3)C=C2)c2ccccc2S(=O)(=O)[O-])cc1,–,2.94 µM (active)
CC(C)(C)c1csc(-c2cc3cc(OCc4ccccc4CC(=O)O)ccc3o2)n1,inactive,–
CC/C(=C(/CC)c1ccc(O)cc1)c1ccc(O)cc1,inactive,–
c1ccc2ccccc2c1,inactive,–

# Target: human Dual Specificity Protein Phosphatase 3 (DUSP3), DUSP3 (gene 1845) (UniProt P51452)
# Sequence (P51452 whole entry, looked up): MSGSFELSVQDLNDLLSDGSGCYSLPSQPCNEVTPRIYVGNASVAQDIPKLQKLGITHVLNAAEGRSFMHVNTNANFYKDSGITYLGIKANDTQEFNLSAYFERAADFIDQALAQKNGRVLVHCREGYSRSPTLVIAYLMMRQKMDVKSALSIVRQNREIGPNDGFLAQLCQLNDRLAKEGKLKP
# Assay: NVS_ENZ_hDUSP3: NovaScreen (NVS) Enzymatic Assay for human Dual Specificity Protein Phosphatase 3 (DUSP3) (AID 2283152);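 also: phosphatase activity of recombinant human DUSP3 on a fluorogenic substrate without cells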
# Procedure, shortened: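 Cell-free fluorescence-intensity enzyme activity assay with recombinant protein and substrate; loss of signal fitted relative to DMSO baseline. Primary screen in duplicate at 25 uM, actives then run in concentration series; measured 0 h after dosing.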
Compound,outcome,AC50
CCCCCCCCOc1ccc(C(=O)c2ccccc2)c(O)c1,inactive,–
CCN(Cc1cccc(S(=O)(=O)O)c1)c1ccc(C(=C2C=CC(=[N+](CC)Cc3cccc(S(=O)(=O)O)c3)C=C2)c2ccccc2S(=O)(=O)[O-])cc1,–,12.5 µM (active)
CN1C(=O)N(c2ccccc2Br)Cc2cnc(Nc3ccc4c(c3)OCC(CO)O4)nc21 (centres undefined),–,8 µM (active)
Cc1cc(F)ccc1-c1cc(N2CC[C@@H](O)[C@H]2CO)ncc1N(C)C(=O)C(C)(C)c1cc(C(F)(F)F)cc(C(F)(F)F)c1,–,12.3 µM (active)
Cc1ccc2oc(CN(Cc3ccccc3)C(=O)Nc3c(F)cc(F)cc3F)c(-c3ccc(Cl)cc3)c2c1,–,9.32 µM (active)

# Target: human Elastase, ELANE (gene 1991) (UniProt P08246)
# Sequence (P08246 whole entry, looked up): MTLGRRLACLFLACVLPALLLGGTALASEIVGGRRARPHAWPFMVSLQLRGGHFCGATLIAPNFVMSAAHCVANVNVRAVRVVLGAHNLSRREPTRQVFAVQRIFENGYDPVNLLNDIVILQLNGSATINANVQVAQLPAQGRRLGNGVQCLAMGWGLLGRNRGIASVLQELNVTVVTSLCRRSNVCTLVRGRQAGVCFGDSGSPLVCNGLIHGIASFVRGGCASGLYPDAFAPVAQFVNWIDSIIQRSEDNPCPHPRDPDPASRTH
# Assay: NVS_ENZ_hElastase: NovaScreen (NVS) Enzymatic Assay for human Elastase (AID 2283153)
# Procedure, shortened: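 Concentration-response to 50 uM max, run singly for chemicals passing a threshold (e.g., 30% inhibition) in a duplicate 25 uM single-point screen. Neutrophil-derived human elastase, absorbance read-out of enzyme activity at 1.5 h; DMSO baseline.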
Compound,AC50,outcome
CCCCCCCCCCCO,27.4 µM (active),–
O=C1O[C@H]([C@@H](O)CO)C(O)=C1O,–,inactive
CC[C@@H]1C[C@H](N(Cc2cc(C(F)(F)F)cc(C(F)(F)F)c2)C(C)=O)c2cc(C(F)(F)F)ccc2N1C(=O)OC(C)C,–,inactive
CCN(Cc1cccc(S(=O)(=O)O)c1)c1ccc(C(=C2C=CC(=[N+](CC)Cc3cccc(S(=O)(=O)O)c3)C=C2)c2ccccc2S(=O)(=O)[O-])cc1,3.18 µM (active),–
CC(C)(C)c1csc(-c2cc3cc(OCc4ccccc4CC(=O)O)ccc3o2)n1,12.5 µM (active),–
O=C(O)c1ccccc1-n1cc(C(=O)O)c(=O)c2cc(Nc3c(F)cc(F)cc3Cl)c(Cl)cc21,18.4 µM (active),–
CC/C(=C(/CC)c1ccc(O)cc1)c1ccc(O)cc1,–,inactive
CN1C(=O)N(c2ccccc2Br)Cc2cnc(Nc3ccc4c(c3)OCC(CO)O4)nc21 (centres undefined),17 µM (active),–
